The values that follow come from PubChem BioAssay AID1852 (Sanford-Burnham Center for Chemical Genomics, 2009).

Out of some 2,500 compounds screened, about 1,100 (44%) were called active. The set was probably picked from earlier hits. The list shows a part of the results. Values without a mark were called inactive.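 The calls were made as follows: active = inhibition above 50% at 4 µM in the single-point screen; inactive = inhibition of 50% or less.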

This experiment is described as follows: blockers of TNF-a NF-kB luciferase induction – cell-based, HEK293T NF-kB-Luc, luminescence, selectivity assay for NOD1/NOD2 signaling inhibitor project, primary screen (AID 1852). To be noted: TNF-a induced, 14 h, at 4 µM, hits give high values.
Broadly, the inhibition is the change of the read-out against control, counted positive when it falls. In the case of `C=CS(=O)(=O)c1ccc(Oc2ccc(S(=O)(=O)C=C)cc2)cc1`, the inhibition is 103% (active). For the compound `COc1cccc(NC(=O)CSc2nc3ccccc3c(=O)n2C)c1`, the inhibition was 12.1%. On to `COC(=O)C1CCCCN1C(=O)c1cc(COc2cccc3cnccc23)on1` (stereo not given), for which the inhibition was 53.1% (active).

Take `O=C(c1[nH]nc2c1CCc1ccccc1-2)N1CCN(Cc2ccc3c(c2)OCO3)CC1`: the inhibition is 45.6%. Regarding `CCCCn1c(SCC(=O)Nc2nnc(CC)s2)nc2c1c(=O)n(C)c(=O)n2C`, the inhibition was 51.6% (active).

`O=c1cc(-c2ccccc2)nc2cc(-c3ccc(Br)cc3)[nH]n12`: the inhibition was 38.7%. As for `Cc1c(Cl)cccc1NC(=S)NNc1ncc(C(F)(F)F)cc1Cl`, the inhibition was 28.7%. Regarding `Cc1nnc(SCC(=O)N2CCC(c3noc4ccc(F)cc34)CC2)s1`, the inhibition was 84.5% (active). With `COc1cccc(OCCn2cc(C(C)=O)c3ccccc32)c1`, the inhibition was 26.8%. Regarding `COc1cc(C(=O)NCCOc2cc(C)ccc2C(C)C)cc(OC)c1OC`, the inhibition is 52.4% (active). With `Cc1c(CCC(=O)O)c(=O)oc2c(C)c3occ(-c4ccc(Cl)cc4)c3cc12`, the inhibition was 59.5% (active).

For the compound `C=C(C)C(=O)O[C@H]1C/C(C)=C\C(=O)/C=C(\C)[C@H](O)[C@@H]2OC(=O)C(=C)[C@@H]21`, the inhibition is 102% (active).

Regarding `Cc1nn(-c2ccccc2)c2nc(C(Cl)(Cl)Cl)[nH]c(=O)c12`, the inhibition is 23.6%. Consider `C/C(=N\NC(=O)c1nnn(-c2nonc2N)c1CN(C)c1ccccc1)c1ccccn1`, for which the inhibition is -26.2%. For the compound `CC1=CCCC(C)(C)C1/C=C/C(C)=N/NC(=O)c1ccncc1` (stereo not given), the inhibition is 59.7% (active).

For the compound `CC(=O)c1cccc(NS(=O)(=O)c2ccc(-c3cnc(C4CC4)o3)cc2)c1`, the inhibition was 66.3% (active). The figure for `COc1ccc2c(c1)c(C(C)=O)c(C)n2CCc1ccccc1` is 53.2% (active). With `CN(c1ccccc1)S(=O)(=O)c1ccc(NC(=O)c2nc(S(C)(=O)=O)ncc2Cl)cc1`, the inhibition was 60.4% (active). With `O=C(Cc1ccc(Cl)cc1)c1c[nH]c(C(=O)NCc2cccnc2)c1`, the inhibition was 90.1% (active). With `Cc1ccccc1CS(=O)(=O)c1nnc([C@H](CC(C)C)NC(=O)OC(C)(C)C)o1`, the inhibition is 35%.

For `Cc1[nH]n(-c2ccccc2)c(=O)c1/C=N/NC(=O)c1cccc(F)c1`, the inhibition was -0.8%. Turning to `N#Cc1c(-c2ccccc2)nc(SCc2cccc(C(F)(F)F)c2)[nH]c1=O`, the inhibition is -14.5%. In the case of `CC1CCN(C(=O)c2ccc(S(=O)(=O)Cc3cccc(F)c3)c([N+](=O)[O-])c2)CC1`, the inhibition is 16.5%. Turning to `CS(=O)(=O)N1CCC(C(=O)Nc2cccc(Cl)c2)CC1`, the inhibition is 4.2%.

For `Cc1sc2nc(-c3ccccn3)[nH]c(=O)c2c1-c1ccccc1`, the inhibition is 37.1%. `COc1ccccc1-c1cc(C(F)(F)F)nc(S(C)(=O)=O)n1`: the inhibition was 68.8% (active).

As to `CC1Sc2ccc(S(=O)(=O)CCC(=O)N3CCN(c4ccccc4F)CC3)cc2NC1=O` (stereo not given), the inhibition was 39.3%. Take `N#C/C(=C\C=C\c1ccccc1[N+](=O)[O-])C(=O)NC1CCCCC1`: the inhibition was 61.6% (active). On to `Cc1ccc(-c2csc(N3CCC(NS(=O)(=O)c4ccc5c(c4)OCCO5)CC3)n2)cc1`, for which the inhibition was 48.7%. For `COc1ccc(C(=O)Nc2ccc(-c3ccc(C)o3)cc2)cc1S(=O)(=O)N1CCOCC1`, the inhibition was 66.1% (active).

Turning to `CC1=C(C(=O)OCc2ccc3c(c2)OCO3)C(c2ccccc2)NC(=O)N1` (stereo not given), the inhibition was 96.6% (active). The figure for `O=C(Nc1ccc(F)cc1)c1nn(-c2ccccc2)c(=O)cc1Cl` is -30.5%; for `COC(=O)c1ccccc1NC(=O)C1CCCN(S(=O)(=O)c2ccc(F)cc2)C1` (stereo not given) it is 21.7%. For `O=C(Nc1nc2ccccc2n1CCOc1ccc(Cl)cc1)c1ccco1`, the inhibition was 102% (active).

With `CCCCCn1c(=O)[nH]c2cc(C(=O)N3CCN(Cc4ccc5c(c4)OCO5)CC3)ccc2c1=O`, the inhibition is 34.6%. As for `CCOc1ccccc1C(=O)N1CCN(C(c2ccccc2)c2ccccc2)CC1`, the inhibition is 22.1%. `Cc1cc2nc(-c3ccc(SCc4ccccn4)nc3)[nH]c2cc1C`: the inhibition was 78.5% (active). The figure for `O=C(/C=C/c1ccc([N+](=O)[O-])s1)N1CCN(c2ccccc2)CC1` is 10.5%; for `Cc1cccc(NC(=O)c2cccc(NS(=O)(=O)c3ccc(Cl)cc3)c2)c1` it is 23.1%. `COc1ccc(N2C(=O)C(Cl)=C(Oc3cccc(OC)c3)C2=O)cc1`: the inhibition is 13%. The same measure for `CC(C)(C)C1CCC2(CC1)C(C#N)=C(SCC(=O)Nc1ccccc1)NC(=O)C2C#N` (stereo not given): 79% (active); for `O=C1/C(=C/c2cccc([N+](=O)[O-])c2)CCc2ccccc21`: -28.5%; for `Cc1cc(Br)ccc1SCC(=O)OC/C(O)=C(\C#N)c1nc2ccccc2[nH]1`: 106% (active). For `Cc1c([N+](=O)[O-])c2ccc(O)cc2n1-c1ccccc1`, the inhibition is 60.9% (active). As for `O=C1C(=O)c2ccc(-c3ccccc3)cc2-c2ccccc21`, the inhibition was 102% (active). The figure for `C/C(=N\NC(=O)c1nnn(-c2nonc2N)c1CN1CCc2ccccc21)c1ccccc1O` is 78.8% (active). `O=C(NNC(=O)c1ccccc1OCc1ccc(F)cc1)c1ccccc1O`: the inhibition is 51.1% (active).

As for `O=C(Nc1ccc(Cl)c(Cl)c1)OCc1cnc(Cl)s1`, the inhibition is -13.5%. As for `COc1ccc(NS(=O)(=O)c2ccc3c(c2)Cc2ccccc2-3)cn1`, the inhibition was 25.4%. The figure for `Cc1ccc(-n2c(C)cc(/C=c3/sc4nc5ccccc5n4c3=O)c2C)cc1` is -32%; for `O=C(NC1CCCCC1)C(c1cccnc1)N(C(=O)CCl)c1cccc(Cl)c1` (stereo not given) it is 75.7% (active); for `COc1ccc(-c2cn[nH]c2-c2ccc(OCc3ccccc3F)cc2O)cc1OC` it is -1.5%. In the case of `O=C(CSc1cccc2cccnc12)Nc1ccc(S(=O)(=O)N2CCOCC2)cc1`, the inhibition is 104% (active). `COc1cc(/C=N/NC(=O)c2cc3c(ccc4ccccc43)o2)cc(OC)c1O`: the inhibition was 36.5%.

Consider `O=C(Sc1cccc2cccnc12)c1ccc(F)cc1`, for which the inhibition was 101% (active).
